Compound activity (PubChem BioAssay)
Tgondii IFNg – T. gondii growth inhibition with IFN-gamma, primary screen, cell-based | activity change, negative = inhibition, % (concentration not given with the values) | Toxoplasma gondii growth in IFN-gamma-treated host cells; active compounds read low | AID 1259416, 2018 | 3.8% of 69,000 active; in the data active means activity change below about -70%, passing the limit was not always enough;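 further: host cells are HeLa cells infected with Toxoplasma gondii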
Starred values were filed as active, the others as inactive; ! = repeats disagree. Shown is part of a subset that was picked to be rich in hits.

SMILES	Tgondii IFNg
O=C(Nc1cc(C(F)(F)F)cc(C(F)(F)F)c1)c1cc(Cl)ccc1O	-80*
COc1ccccc1N1CCN(C(=O)C2CCCCC2)CC1	7
Cc1ccc2cccc(NS(=O)(=O)c3cn(C)nc3C)c2n1	65
CC(=O)NCC(=O)N1C[C@H](OCc2cccnc2)[C@@H]2COC[C@@H]21	3
O=C(c1ccoc1)N1CCc2ncnc(N3CCOCC3)c2CC1	57
Cc1ccc(-n2ncc3c(-n4nc(C)cc4NC(=O)CCC4CCCC4)ncnc32)c(C)c1	-31
Cc1nc(Nc2ccccn2)cc(C2CCCN2)n1 (stereo unspecified)	91
CO[C@@H]1CN(C)C(=O)c2cc(NC(=O)C3CC3)ccc2OC[C@H](C)N(Cc2cc(F)ccc2F)C[C@@H]1C	-59
FC(F)(F)c1ccc(-c2nnc(-c3ccc4nccnc4c3)o2)cc1	-49
Cc1ccc(CN2CCc3c(COCCN(C)C)cncc3C2)s1	2
CC(C)c1cc(C(=O)NCc2nc(Cc3cccs3)no2)n(C)n1	-83*
CCC1CN(Cc2cncn2CC(C)C)CCC(=O)N1Cc1ccccc1 (stereo unspecified)	-11
CCOc1ccc(NC(=O)c2nc(Nc3ccccc3)c3ccccc3n2)cc1	-38
CCCCC1=NC2(CCN(C(=O)C(NC(C)=O)C(C)C)CC2)C(=O)N1 (stereo unspecified)	27
Cc1cnn(CC(=O)NC(CCc2ccccc2)c2ccc3c(c2)OCCO3)c1 (stereo unspecified)	-1
CCCCNc1nc(-c2nnc(-c3ccccc3)o2)nc2ccccc12	-89*
Cc1ccc(S(=O)(=O)NCCc2csc(-c3ccc(F)cc3)n2)cc1	-38
Cc1ccc(C)c(OCC(=O)N(C)Cc2cc(C(C)C)on2)c1C	10
COC1CC2CC1CN2C(=O)Cc1cccc(F)c1 (stereo unspecified)	-16
O=C(c1ccc(Nc2nccc(-c3cc4ccccc4s3)n2)cc1)N1CCC(N2CCCC2)CC1	-71*
CCN1C(=O)CCC2C1CCN2C(=O)c1ccc2[nH]ccc2c1 (stereo unspecified)	0
CCN(C)Cc1ccc(-c2nc(-c3ccncc3)cc(=O)[nH]2)cc1	0
Cc1nn(C)c(C)c1NC(=O)c1ccccc1N	52
CCCNC(=O)N(C)C[C@@H]1Oc2cc(C#C[C@H](C)O)ccc2S(=O)(=O)N([C@H](C)CO)C[C@H]1C	-70
OCCCCn1cnc(-c2ccccc2)c1-c1ccc2cccc(Cl)c2n1	-88*
SMILES	Tgondii IFNg
CCN(C(=O)c1cnc(NC)nc1)C1CCN(C)CC1	-1
CCCCCC(=O)O[C@]1(C(C)=O)CC[C@H]2[C@@H]3CCC4=CC(=O)CC[C@]4(C)[C@H]3CC[C@@]21C	-57
CC(C)c1ccc(S(=O)(=O)N2CCc3nc(-c4ccccc4)sc3C2)cc1	-98*
CO[C@H]1CN(C)C(=O)c2cc(NC(=O)c3cccc(F)c3)ccc2OC[C@@H](C)N(C)C[C@H]1C	8
O=C(Cn1ncc2c(N3CCOCC3)ncnc21)NC1CCCC1	-21
COCCN1C(=O)CCC2C1CCN2C(=O)c1ccc2[nH]ccc2c1 (stereo unspecified)	0
Cc1oncc1C(=O)N1CCC2(CC1)Cc1ccccc1CN(C)C2=O	44
N#C/C(=C/c1ccc(O)c(O)c1)C(=O)NCCCc1ccccc1	3
S=c1sc(Nc2cc(Cl)ccc2Cl)nn1-c1ccccc1	-68
CCc1cc(-c2nccn2Cc2cc(C)no2)on1	2
Cc1ccc(Nc2nc(N)nc(CSc3nc4ccccc4s3)n2)cc1	-64
CC(=O)N1CCC2(CC1)OC(=O)C(C)=C2C(=O)Nc1ccc(C)c(Cl)c1	2
CS(=O)(=O)N1CCc2sc(C(=O)NCc3ccccc3)cc21	-4
C#CC1(OCC(O)CN2CCN(c3cccc(C(F)(F)F)c3)CC2)CCCCC1 (stereo unspecified)	-80*
CN(Cc1cnc2c(-c3ccccc3)cnn2c1)Cc1cccc2ncccc12	-48
NS(=O)(=O)c1c(Cl)sc(Cl)c1Br	36
CO[C@H]1CO[C@@]2(CCCN(S(=O)(=O)N(C)C)C2)C1	7
Cc1ccc2c(c1)NC1(CCN(C(=O)Nc3cccc(C(F)(F)F)c3)CC1)c1cccn1-2	81
CCCc1nnc(NC(=O)C2CC(=O)N(CCc3c[nH]c4ccc(Cl)cc34)C2)s1 (stereo unspecified)	-91*
CCCN1CCN(C(=O)CCn2cnnn2)C(Cc2ccc(-c3ccccc3)cc2)C1=O (stereo unspecified)	2
Cc1cc(CSc2nc3ccccc3[nH]2)c(C)cc1CSc1nc2ccccc2[nH]1	-96*
O=C(NCCc1csc(-c2ccc(F)cc2)n1)C(=O)Nc1ccc(F)cc1F	14
COc1ccc(-c2nc3c(s2)CN(S(=O)(=O)c2ccc(OC)cc2)CC3)cc1	-4
Cn1c(=O)c(-c2nc(-c3ccc(Br)cc3)no2)c(O)c2ccc(F)cc21	41
COc1cccc(NC2COC3(CCN(C(=O)c4ccccc4F)CC3)C2)c1 (stereo unspecified)	5
SMILES	Tgondii IFNg
O=C(NCCc1csc(-c2ccc(F)cc2)n1)c1cccc(F)c1	-90*
CCc1c(C)[nH]n2c(=O)cc(COc3ccccc3)nc12	-12
CC(NC(=O)CN1CCCCCCC1)c1nncn1C (stereo unspecified)	-3
Cc1cc(C)n(C2=NCCN2S(=O)(=O)c2cc(C(F)(F)F)cc(C(F)(F)F)c2)n1	-90*
CS(=O)(=O)N1CC[C@H]2OCC[C@@H](C(=O)N3CCCO3)[C@H]2C1	-14
CC/C=C(\C)CN1CCC(CNC(=O)c2cccc(O)c2C)C1 (stereo unspecified)	-5
CC(Oc1cccc(C(F)(F)F)c1)C(=O)NCCc1nc(C(C)(C)C)cs1 (stereo unspecified)	12
COCCN1CC(C(=O)O)CN2CCN(Cc3nccs3)CC2C1 (stereo unspecified)	-2
Cc1cccc(-c2nc(Cn3nnc(C(=O)NCc4ccc(C(F)(F)F)cc4)c3C)c(C)o2)c1	8
O=C(C1CC1)N1CCc2cc(-c3csc(C4CC4)n3)ccc21	-112*
NC(=O)c1cc(-c2ccnc3[nH]ccc23)ccc1Cl	-89*
CC(=O)O[C@@H]1CC2C(C)(C)C(=O)C=C[C@]2(C)C2CC[C@@]3(C)[C@H](c4ccoc4)OC(=O)[C@H]4O[C@]43[C@@]21C (stereo partly specified)	16
O=c1[nH]c2cc(F)ccc2c(O)c1-c1nc(-c2ccc(Br)cc2)no1	-3
Cc1ccc(C2c3[nH]c4ccccc4c3CCN2C(=O)c2ccc3c(c2)OCO3)cc1 (stereo unspecified)	-62
CC1=C(C(=O)NCCCN2CCC(N3CCCCC3)CC2)C2(CCCCC2)OC1=O	18
Cc1nc(-c2ccc(Cl)cc2)sc1CCNC(=O)COc1ccccc1	44
CCOc1ccc(CNCc2cccs2)cc1OCC	3
O=C(O)c1ccc(-c2cccc(-n3cccn3)c2)o1	-45
CCCCC1C=CCN1C(=O)C1CCN(Cc2ccco2)CC1 (stereo unspecified)	2
Cc1oc(-c2ccc(C(=O)NCc3cccs3)cc2)nc1CN1CCc2ccccc21	-94*
Nc1nnc(Sc2nc3c(Cl)cc(Cl)cc3s2)s1	-85*
CCCCc1cc(=O)[nH]c(-c2ccc(CN(C)CC)cc2)n1	64
